# Test results from PubChem BioAssay (NCATS).
# Several values for one entry are separate records, joined by “and”; a condition that tells them apart may be missing. Identical values can stand only once. Inconclusive results are not listed. A call without a number means that no potency is given here. Activity calls are given as the source filed them. Unless noted, calls follow the shape of the dose curve; as a rule, active = well fitted curve in the direction sought with a large enough effect; inconclusive = small, poorly fitted or top-dose-only effect, or another doubt; inactive = no such curve, though single readings can be large; an effect the other way counts as inactive or inconclusive.
# Experiments:
# [1] = biological target: Luciferin 4-monooxygenase (Photinus pyralis) (UniProt P08659); assay: Biochemical firefly luciferase enzyme assay for NPC (AID 624030);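 also: purified P. pyralis luciferase at 10 nM with luciferin and ATP substrate; nearly all actives have a fitted effect of over 70% in size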; details: purified P. pyralis luciferase, luminescence, 5 min; series mostly up to 58.6 µM
# Luciferin 4-monooxygenase (Photinus pyralis), sequence (P08659 whole entry, looked up): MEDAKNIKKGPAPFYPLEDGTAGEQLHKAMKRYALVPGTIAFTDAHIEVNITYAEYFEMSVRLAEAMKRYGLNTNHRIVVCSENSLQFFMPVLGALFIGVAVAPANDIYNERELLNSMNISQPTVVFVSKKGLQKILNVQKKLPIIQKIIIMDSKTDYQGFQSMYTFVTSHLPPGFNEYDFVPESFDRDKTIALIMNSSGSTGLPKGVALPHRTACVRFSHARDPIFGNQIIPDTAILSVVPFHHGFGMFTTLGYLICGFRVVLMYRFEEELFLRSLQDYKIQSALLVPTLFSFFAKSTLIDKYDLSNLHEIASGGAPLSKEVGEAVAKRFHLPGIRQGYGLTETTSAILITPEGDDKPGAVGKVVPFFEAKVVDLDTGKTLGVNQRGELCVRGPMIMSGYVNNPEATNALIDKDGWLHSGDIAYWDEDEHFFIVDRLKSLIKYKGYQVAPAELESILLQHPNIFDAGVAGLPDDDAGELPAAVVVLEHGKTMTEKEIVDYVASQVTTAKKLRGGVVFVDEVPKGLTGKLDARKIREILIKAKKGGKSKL
# Summary of the method: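 Purified P. pyralis luciferase at 10 nM in 50 mM Tris Acetate (final), luminescence read within 5 minutes of enzyme addition to compounds. Activity normalised to PTC124 versus DMSO; concentration-response curves classed by r2, magnitude and activity.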
# [2] = S16 Schwann cell viability assay (CellTiter-Glo assay) (AID 624031); details: S16 rat Schwann cells viability, 24 h; series mostly up to 57.5 µM; also: nearly all actives have a fitted effect of over 70% in size; also: potency is read from the fitted curve at half-maximal effect
# Summary of the method: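 Rat S16 Schwann cells without reporter constructs received compound or DMSO for 24 h at 37 °C under 5% CO2. Cellular ATP was then quantified by CellTiter-Glo luminescence, with vehicle wells defined as 0% activity and cell-free wells as reference.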
# [3] = S16 Schwann cell PMP22 intronic element beta-lactamase assay (AID 624044; calls by dose curve; also: nearly all actives have a fitted effect of over 15% in size); details: S16 rat Schwann cells, PMP22 element beta-lactamase FRET, 24 h; series mostly up to 38.3 µM
# Summary of the method: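 Beta-lactamase reporter under a PMP22 intronic regulatory element in stable S16 rat Schwann cells; 24 h compound exposure. 460 nm blue signal normalized between DMSO (0%) and potassium clavulanate, with 535 nm FRET tracking viability; curves classed by r2 and response.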
# [4] = biological target: Voltage-gated inwardly rectifying potassium channel KCNH2 (Homo sapiens) (UniProt Q12809); assay: qHTS Assay for Small Molecule Inhibitors of the Human hERG Channel Activity (AID 588834); details: U2OS BacMam hERG, FluxOR thallium flux fluorescence; series mostly up to 46.1 µM;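 also: lower thallium flux fluorescence means stronger hERG block; nearly all actives have a fitted effect of over 50% in size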; also: potency is read from the fitted curve at half-maximal effect
# Voltage-gated inwardly rectifying potassium channel KCNH2 (Homo sapiens), sequence (Q12809 whole entry, looked up): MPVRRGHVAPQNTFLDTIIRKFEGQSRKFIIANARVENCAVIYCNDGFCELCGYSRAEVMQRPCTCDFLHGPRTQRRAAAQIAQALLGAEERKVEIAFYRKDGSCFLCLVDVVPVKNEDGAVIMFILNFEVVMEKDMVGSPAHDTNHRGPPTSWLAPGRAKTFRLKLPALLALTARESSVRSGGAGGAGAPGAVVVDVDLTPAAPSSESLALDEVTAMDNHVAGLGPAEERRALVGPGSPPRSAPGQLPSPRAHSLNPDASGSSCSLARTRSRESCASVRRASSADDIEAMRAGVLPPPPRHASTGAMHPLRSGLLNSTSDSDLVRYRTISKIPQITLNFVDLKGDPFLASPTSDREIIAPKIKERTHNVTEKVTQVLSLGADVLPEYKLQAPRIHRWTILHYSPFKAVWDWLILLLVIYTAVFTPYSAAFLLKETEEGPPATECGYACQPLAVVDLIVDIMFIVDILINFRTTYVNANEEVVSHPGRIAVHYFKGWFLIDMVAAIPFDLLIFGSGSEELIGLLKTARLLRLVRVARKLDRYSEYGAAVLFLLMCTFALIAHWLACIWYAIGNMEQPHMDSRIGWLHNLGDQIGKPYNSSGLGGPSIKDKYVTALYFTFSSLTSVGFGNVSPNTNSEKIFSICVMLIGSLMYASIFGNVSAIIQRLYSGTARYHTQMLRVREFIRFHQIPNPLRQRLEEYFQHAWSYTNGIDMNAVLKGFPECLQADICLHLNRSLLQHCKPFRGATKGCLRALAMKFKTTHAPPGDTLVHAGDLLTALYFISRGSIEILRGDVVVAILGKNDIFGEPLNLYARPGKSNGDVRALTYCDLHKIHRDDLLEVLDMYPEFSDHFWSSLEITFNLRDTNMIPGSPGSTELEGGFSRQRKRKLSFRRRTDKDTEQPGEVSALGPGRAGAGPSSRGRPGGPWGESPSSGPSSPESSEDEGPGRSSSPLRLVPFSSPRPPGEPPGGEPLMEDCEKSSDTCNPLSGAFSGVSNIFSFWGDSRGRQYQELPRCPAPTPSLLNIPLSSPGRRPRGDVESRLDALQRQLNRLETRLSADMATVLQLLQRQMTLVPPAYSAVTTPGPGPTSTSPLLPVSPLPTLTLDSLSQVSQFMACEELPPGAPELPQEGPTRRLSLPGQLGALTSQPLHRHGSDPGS
# Summary of the method: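 In hERG-transduced U2OS cells, dye-loaded for 1 hr at room temperature in dark, test compounds incubated 10 min at 37 °C before thallium stimulation. AC50 values derived by Hill modelling of concentration-response.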
# [5] = S16 Schwann cell PMP22 intronic element firefly luciferase assay (AID 624032); details: S16 rat Schwann cells, PMP22 element FLuc, 24 h; series mostly up to 57.5 µM; also: nearly all actives have a fitted effect of over 30% in size; also: potency is read from the fitted curve at half-maximal effect
# Summary of the method: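 Rat S16 Schwann cells stably carrying firefly luciferase driven by a PMP22 intronic element, in 10% FBS, treated 24 h at 37 C. ONE-Glo luminescence normalized to PTC124 control and DMSO (0%); curves classed by r2, magnitude and activity.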
Compound,Potency [1],Potency [2],Potency [3],Potency [4],Potency [5]
O=C(O)Cc1sc(-c2ccccc2)nc1-c1ccc(Cl)cc1,inactive,–,–,–,–
NC(=O)NNc1ccccc1,inactive,inactive,inactive,–,–
O=S(=O)(O)c1cc(I)c(O)c2ncccc12,–,inactive,–,inactive,inactive
CSc1ccc2c(c1)N(CCC1CCCCN1C)c1ccccc1S2 (centres undefined),inactive,32.2 µM (active),inactive,–,28.7 µM (active)
COc1ccc2[nH]c(S(=O)Cc3ncc(C)c(OC)c3C)nc2n1 (centres undefined),–,–,inactive,inactive,inactive
COCCOC(=O)C1=C(C)NC(C)=C(C(=O)OC/C=C/c2ccccc2)C1c1cccc([N+](=O)[O-])c1 (centres undefined),inactive,–,inactive,inactive,7.21 µM (active)
O=C(O)c1ccccc1O,–,inactive,inactive,inactive,inactive
CCOc1nc2cccc(C(=O)O)c2n1Cc1ccc(-c2ccccc2-c2nn[nH]n2)cc1,inactive,inactive,–,–,–
c1ccc(CN(CC2=NCCN2)c2ccccc2)cc1,inactive,–,–,–,inactive
CCCCN(CCCC)CC(O)c1cc(Cl)cc2c1-c1ccc(Cl)cc1/C2=C/c1ccc(Cl)cc1 (centres undefined),inactive,28.7 µM (active),–,–,–
Cn1c(=O)c2c(ncn2CC2OCCO2)n(C)c1=O,inactive,–,–,inactive,inactive
CC(C(O)c1ccc(O)cc1)N1CCC(Cc2ccccc2)CC1 (centres undefined),inactive,–,–,1.12 µM (active) and 501 nM (active),25.6 µM (active)
CC(C)(C(=O)O)c1ccc(C(O)CCCN2CCC(C(O)(c3ccccc3)c3ccccc3)CC2)cc1 (centres undefined),inactive,–,–,–,–
CNCCC(Oc1ccc(C(F)(F)F)cc1)c1ccccc1 (centres undefined),inactive,–,inactive,–,–
CCN(CC)CCNC(=O)c1c(C)[nH]c(/C=C2\C(=O)Nc3ccc(F)cc32)c1C,inactive,–,inactive,–,–
CCCCN1CCCC[C@H]1C(=O)Nc1c(C)cccc1C,inactive,–,inactive,inactive,inactive
Cc1cc(N)c2ccccc2[n+]1CCCCCCCCCC[n+]1c(C)cc(N)c2ccccc21,inactive,–,–,inactive,3.46 µM (active)
COc1cc(C)c(Cc2cnc(N)nc2N)cc1OC,inactive,–,–,inactive,inactive
OCc1cc(C(O)CNCCCCCCOCCCCc2ccccc2)ccc1O (centres undefined),–,20.3 µM (active),inactive,4.47 µM (active) and 3.55 µM (active),–
Oc1ccc(C(O)CNCCCCCCNCC(O)c2ccc(O)c(O)c2)cc1O (centres undefined),inactive,–,inactive,inactive,–
CN(C)CCCN1c2ccccc2CCc2ccccc21,inactive,inactive,–,–,–
Cc1cc(C(C#N)c2ccc(Cl)cc2)c(Cl)cc1NC(=O)c1cc(I)cc(I)c1O (centres undefined),–,inactive,inactive,inactive,–
O=c1[nH]c(=O)c2[nH]c(=O)[nH]c2[nH]1,inactive,–,–,inactive,inactive
CCN(CC)CCOC(=O)C1(C2CCCCC2)CCCCC1,inactive,–,–,–,–
CC(C)(C)C(=O)C(Oc1ccc(Cl)cc1)n1ccnc1 (centres undefined),inactive,inactive,inactive,–,–
C[C@H](N)[C@H](O)c1cccc(O)c1,inactive,–,inactive,inactive,inactive
Nc1ccc(S(=O)(=O)Nc2ccccc2)cc1,inactive,–,inactive,inactive,inactive
COc1ccc2c(c1)C(=O)N(CCc1ccc(S(=O)(=O)NC(=O)NC3CCCCC3)cc1)C(=O)C2(C)C,inactive,inactive,inactive,inactive,–
